PTHR1 agonist – agonists of human PTHR1 parathyroid hormone receptor | HEK293 GP2 PTHR1 cells, GloSensor cAMP luminescence, 1 h | Potency, µM (highest dose often 115 µM), inactives show top-dose activation, usual class: activators | 0.075% of 410,000 active | AID 743266; also: potency is read from the fitted curve at half-maximal effect; nearly all actives have a fitted effect of over 55% in size
Target sequence (Q03431 whole entry, looked up): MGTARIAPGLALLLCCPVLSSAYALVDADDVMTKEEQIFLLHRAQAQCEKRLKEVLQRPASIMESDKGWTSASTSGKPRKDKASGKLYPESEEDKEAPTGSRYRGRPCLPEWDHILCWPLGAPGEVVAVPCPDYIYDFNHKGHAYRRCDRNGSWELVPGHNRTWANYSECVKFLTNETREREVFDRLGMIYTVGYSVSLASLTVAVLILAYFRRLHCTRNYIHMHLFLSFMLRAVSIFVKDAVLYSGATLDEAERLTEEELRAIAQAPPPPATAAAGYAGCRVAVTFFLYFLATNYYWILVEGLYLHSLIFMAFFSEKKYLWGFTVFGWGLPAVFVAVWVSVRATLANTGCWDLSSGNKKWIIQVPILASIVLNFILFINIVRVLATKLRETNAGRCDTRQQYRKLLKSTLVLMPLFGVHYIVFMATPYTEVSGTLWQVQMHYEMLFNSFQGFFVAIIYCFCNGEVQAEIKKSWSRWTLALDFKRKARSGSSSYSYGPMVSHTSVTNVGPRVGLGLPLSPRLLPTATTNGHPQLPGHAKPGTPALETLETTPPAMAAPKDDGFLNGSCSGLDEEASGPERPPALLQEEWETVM
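HEK-293-derived GP2 cells expressing PTHR1 and a GloSensor cAMP reporter, 3,000/well, plated overnight, given luciferin plus IBMX (each 0.5 mM as added) for 1 h at 37 °C, then compound for 1 h at 37 °C. Luminescence was read after 15 min at room temperature.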
GLP1R cytotox – cytotoxic in the GLP-1 receptor inverse agonist counter-screen. HEK293 cAMP-luciferase reporter cells, luminescence, 24 h. Potency, µM (highest dose often 38.3 µM), without a hit: at the top dose activity change, negative = inhibition, actives largely listed as inhibitors. 0.13% of 410,000 active. AID 624418;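 also: loss of luciferase light is scored as toxicity; potency is read from the fitted curve at half-maximal effect; % is scaled to controls: 0 for no effect and ±100 for the full control effect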
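Quantitative HTS format, 1536 wells, 200 cells/uL seeded. Compounds: 23 nL, 24 h, 37 °C. Detection: luciferase reagent, luminescence at 12 min RT; decreased signal taken as cytotoxic.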
GLP1R ag – agonists of human GLP-1 receptor | HEK293 GLP-1R CRE-luciferase, luminescence, 4-6 h; cells express a hypersensitive GLP-1R form | Potency, µM (series often up to 45.6 µM), for the others: at the top dose activation, hits mostly activators | 0.007% of 380,000 active | AID 624172; also: potency is read from the fitted curve at half-maximal effect; % of control where 0% means no effect
TSHR antag – blocks TSH signaling through the human TSH receptor | P16473 | TSHR-expressing cells, TSH-stimulated cAMP HTRF, 2 h; hits give low values | activity change, negative = inhibition, % at 11.5 µM | 0.2% of 330,000 active | AID 504810;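 active = activity change below a set negative limit, meaning inhibition stronger than a set level, cut at about -70% in these data; inconclusive = activity change between two set negative limits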; also: % is scaled to controls: 0 for no effect and ±100 for the full control effect
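Antagonism was scored as loss of TSH-driven cAMP in TSHR cells, stimulated with 4nM TSH (EC80) for 2 hours at 37 deg C and detected by homogeneous HTRF competition immunoassay.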
GLP1R inv ag – acts as inverse agonist at human GLP-1 receptor. HEK293 GLP-1R CRE-luciferase, luminescence, 24 h; GLP-1R form is constitutively active. 1.6% of 410,000 active. P43220. Potency, µM (series often up to 38.3 µM), without a hit: at the top dose activity change, negative = inhibition, most hits filed as inhibitors; also: potency is read from the fitted curve at half-maximal effect; % is scaled to controls: 0 for no effect and ±100 for the full control effect; nearly all actives have a fitted effect of over 55% in size
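Luminescence readout: a drop in cAMP-driven luciferase signal flags inverse agonism at a constitutively active GLP-1R stably expressed in HEK293. Compound exposure lasted 24 hr at 37 deg C, 5% CO2.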
The depositor's hits bear a star; i = inactive; ? = inconclusive; / = no result given; [ ] = another dose, or the depositor's remark. This is a sample that favours compounds with a hit; in the whole collection about 1.8% have one here. Unless noted, calls follow the shape of the dose curve; as a rule, active = well fitted curve in the direction sought with a large enough effect; inconclusive = small, poorly fitted or top-dose-only effect, or another doubt; inactive = no such curve, though single readings can be large; an effect the other way counts as inactive or inconclusive.

SMILES | PTHR1 agonist | GLP1R cytotox | GLP1R ag | TSHR antag | GLP1R inv ag
Cc1ccc(S(=O)(=O)c2c(C(=O)c3ccccc3)cnc3cc4c(cc23)OCCO4)cc1 | i | -16% | 3% | -83* | ?
O=C(CN(c1cccc(Br)c1)S(=O)(=O)c1ccccc1)N1CCc2ccccc2C1 | -16% | 4% | / | / | 10µM*
CCOc1cc(S(=O)(=O)NC2CC(C)(C)NC(C)(C)C2)ccc1Cl | -10% | 1% | 6% | 4 | 11µM*
CC(C)(C)NC(=O)c1ccc2c(c1)C1C3CCC(C3)C1C(c1ccccc1)N2 (centres undefined) | i | 3% | -1% | -20 | 2.8µM*
Cc1ccc(NC(=O)COc2ccccc2)cc1S(=O)(=O)N1CCCCCC1 | -41% | 4% | 5% | / | ?
CNc1ccccc1C(C)(C)c1cc(-c2cccc(OC)c2)no1 | -20% | -11% | 7% | -13 | 7.1µM*
CCOC(=O)c1ccc(NC(=O)Nc2ccc(F)cc2)cc1 | -24% | ? | -6% | -16 | 4.5µM*
CCCNC(=O)c1cc2n(n1)CCCN(Cc1ccc(F)cc1)C2=O | i | -6% | / | / | 10%
O=C1CSc2nc3ccccc3n21 | -6%[57.5 µM] | 11% | 5% | -45 | 4%
CCOc1ccc(Nc2cc(C)nc3nncn23)cc1 | i | 12% | / | / | 7%
Cc1ccccc1CNC(=O)c1ccc(NC(=O)c2nsc3ccccc23)cc1 | -20% | 3% | / | / | -20%
COc1ccc(C(=O)NC(=S)Nc2ccccc2N2CCCCC2)cc1[N+](=O)[O-] | i | ? | 9% | 8 | 1.1µM*
Cc1nc(SCC(=O)Nc2ccccc2C)cc(-c2ccccc2)n1 | -47% | 2% | / | / | 3%
COc1ccc(-c2ccc3[nH]c4c(c3c2)CCN2C[C@@H]([C@H](C)O)[C@@H](N(C)C(=O)Nc3cc(Cl)cc(Cl)c3)C[C@@H]42)cc1 | -2% | 8% | -5% | / | ?
CC(NC(=O)CSc1nc2sc3c(c2c(=O)n1-c1ccccc1)CCCC3)c1ccccc1 (centres undefined) | i | -17% | 0% | -5 | 8.9µM*
COc1ccc(-c2nn(-c3ccccc3)cc2/C=N/NC(=O)c2ccc(Br)o2)cc1 | i | 22% | 0% | -95* | 15%
COc1ccc(/C=N/Nc2nc(Nc3ccccc3)nc(N3CCCC3)n2)cc1[N+](=O)[O-] | -20% | ? | 14% | -16 | 8%
Clc1ccc(-n2nnnc2-c2cnc(-c3ccncc3)nc2-c2cccs2)cc1 | i | -16% | -7% | -9 | ?
O=C(NC12CC3CC(CC(C3)C1)C2)c1cc(F)c(F)cc1Cl | -38% | -1% | -3% | -10 | 10µM*
CC(C)(C)c1ccc(C(=O)NCCc2csc(-c3ccc(Cl)cc3)n2)cc1 | i | -4% | / | / | 10µM*
CC(Sc1nnc(CN2CCCC2)n1Cc1ccccc1)C(=O)Nc1ccc(F)cc1Cl (centres undefined) | i | -4% | 22% | / | 5.6µM*
CCc1nn(CC(=O)Nc2c(C)cccc2C)c(=O)c2cc3sccc3n12 | 0% | -1% | / | / | 7%
Cc1ccc(-n2cccn2)c(CN2CCCC(C(=O)c3sccc3C)C2)c1 (centres undefined) | i | 11µM* | 4% | -5 | ?
CN(C)CC(CCC(CN(C)C)C(O)(c1ccccc1)c1ccccc1)C(O)(c1ccccc1)c1ccccc1 (centres undefined) | i | ? | 19% | 3 | 2.8µM*
OC[C@@H]1CN(Cc2ccc(-c3ccccc3)cc2)C[C@H](n2cnc3c(Nc4ccccc4)ncnc32)O1 | -51% | -30% | -1% | / | 4.5µM*
Cc1cc(C(=O)CSc2nc3ccccc3[nH]2)c(C)n1CC1CCCO1 (centres undefined) | -37% | -31% | -4% | ? | 4µM*
Cc1nnc(SCC(=O)Nc2ccc(S(=O)(=O)N3CCCC3)cc2)n1N | i | -7% | -9% | 6 | -1%
CCOC(=O)c1nnn(-c2nonc2N)c1CSc1ccccc1 | i | 4% | 3% | -11 | -6%
CC1CC(C)CN(S(=O)(=O)c2ccc(NC(=O)CN3CCCCCC3)cc2)C1 (centres undefined) | -4% | ? | 11% | 3 | 11µM*
COc1ccc(NC(=O)c2cccc3c(=O)c4c([nH]c23)CCCC4)cc1 | i | -5% | / | / | 1%

Screens (PubChem)
